Counter-ions that a name gives are not always drawn. ± gives the uncertainty stated by the source.

The test deals with NCC-MFS5-C1. In words: cell viability relative to DMSO control; higher = less growth inhibition. Particulars: 10 µM; treatment time: 3 days. As to the method: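 NCC-MFS5-C1 myxofibrosarcoma cells (1x10^4 per well, 384-well) were treated on day 2 with 10 µM of each drug. On day 5, viability was read by CCK-8 absorbance at 450 nm and normalised to the DMSO control (%), n = 2.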
On to `CN(C)/N=N/c1[nH]cnc1C(N)=O` [Dacarbazine], for which the cell viability was determined as 82 ± 1.7%.

Turning to `CCOC(=O)[C@H](CCc1ccccc1)N[C@H]1CS[C@H](c2cccs2)CN(CC(=O)O)C1=O` [Temocapril HCl], the cell viability came out at 86 ± 1.2%. `CS(=O)(=O)OCCCCOS(C)(=O)=O` [Busulfan] registered a cell viability of 83.3%. For the compound `CO[C@@]12[C@H](COC(N)=O)C3=C(C(=O)C(C)=C(N)C3=O)N1C[C@@H]1N[C@@H]12` [Mitomycin C], the cell viability came out at 41.7 ± 3.7%.

`CN1CCN(c2ccc(C(=O)Nc3n[nH]c4ccc(Cc5cc(F)cc(F)c5)cc34)c(NC3CCOCC3)c2)CC1` [Entrectinib (RXDX-101)]: the cell viability was found to be 14.7 ± 15%. The value for `Cc1ccc(-c2cc(C(F)(F)F)nn2-c2ccc(S(N)(=O)=O)cc2)cc1` [Celecoxib] was 72.1 ± 10%.

The compound `O=NN(CCCl)C(=O)NC1CCCCC1` [Lomustine] came in with a cell viability of 84.1 ± 18%.

In general, cell viability refers to a read-out of living cells in per cent, often relative to untreated cells.
